Assay outcomes deposited in PubChem BioAssay by several laboratories.
This is a sample that favours compounds with a hit; in the whole collection about 1.4% have one here.
MBD2 inh – MBD2-methylated oligo binding inhibition | inhibition, % at 4.4 µM | AID 686964 | TR-FRET, MBD2 binding to methylated oligonucleotide | actives 0.31% (n = 370,000); in the data active = inhibition above about 13%
Target sequence (Q9UBB5 whole entry, looked up): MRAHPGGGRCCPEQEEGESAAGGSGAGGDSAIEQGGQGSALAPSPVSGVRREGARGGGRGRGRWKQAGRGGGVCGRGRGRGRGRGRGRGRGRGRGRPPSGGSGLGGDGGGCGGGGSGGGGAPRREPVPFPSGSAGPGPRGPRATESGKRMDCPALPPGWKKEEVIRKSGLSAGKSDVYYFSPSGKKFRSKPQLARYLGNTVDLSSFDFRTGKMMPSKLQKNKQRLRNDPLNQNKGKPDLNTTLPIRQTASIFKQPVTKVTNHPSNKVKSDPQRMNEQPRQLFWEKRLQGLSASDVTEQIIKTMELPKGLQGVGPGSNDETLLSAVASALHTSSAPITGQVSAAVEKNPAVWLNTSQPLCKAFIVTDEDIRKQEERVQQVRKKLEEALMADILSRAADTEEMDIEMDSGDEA
LEDGF integ inh – blocks HIV-1 LEDGF/p75-dependent DNA integration | TR-FRET IN-LEDGF/p75 DNA integration, Eu/Cy5 | inhibition, % at 3.7 µM | actives 0.64% (n = 370,000) | AID 743269;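 active = inhibition above the screen-wide mean plus 3 SD, cut at about 13% in these data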;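 note: signal is the Cy5 over europium emission ratio at 671 and 618 nm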
Casp6 inh – inhibitors of human caspase-6; P55212; purified caspase-6, Z-VEID-R110 cleavage fluorescence; inhibition, % at 12.5 µM; actives 0.53% (n = 350,000);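 active = mean inhibition across replicates at least about 35%, with every replicate also reaching that limit, limit read from the data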
Target sequence (P55212 24-179 limits assumed): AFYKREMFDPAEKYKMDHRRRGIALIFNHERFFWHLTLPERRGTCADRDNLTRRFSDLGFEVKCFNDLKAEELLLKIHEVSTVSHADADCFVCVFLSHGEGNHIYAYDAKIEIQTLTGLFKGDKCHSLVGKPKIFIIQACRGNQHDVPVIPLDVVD
Target sequence (P55212 194-293 limits assumed): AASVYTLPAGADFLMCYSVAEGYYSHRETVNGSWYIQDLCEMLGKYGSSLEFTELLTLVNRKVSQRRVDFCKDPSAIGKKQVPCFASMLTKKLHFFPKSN
UHRF1 MBD2 ctr – blocks human UHRF1 binding to methylated DNA | Q96T88 | UHRF1 binding to methylated oligo, TR-FRET | inhibition, % at 4.4 µM | actives 0.75% (n = 370,000) | AID 687016; in the data active = inhibition above about 21%;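 note: UHRF1 SRA domain binding a hemimethylated CpG hairpin DNA probe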
IN multimer up – HIV-1 integrase multimerization activation, counter-screen; shares compounds with LEDGF integ inh; TR-FRET HIV-1 integrase multimerization, biochemical; activation, % at 7.7 µM; actives 17% (n = 2,000); in the data active = activation above about 8.9%
TR-FRET interf – counter-screen for LEDGF/p75 integration inhibitors: TR-FRET optical interference; shares compounds with LEDGF integ inh; TR-FRET optical interference counterscreen, HIV-1 IN multimerization; inhibition, % at 7.7 µM; 2,000 tested, under 10 active;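 active = inhibition above the mean over all tested compounds plus 3 SD, which no compound reached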
IN-LEDGF confirm – LEDGF/p75-dependent HIV-1 integration inhibition, confirmation. shares compounds with LEDGF integ inh. TR-FRET LEDGF/p75-dependent HIV-1 integration, biochemical. inhibition, % at 3.7 µM. actives 36% (n = 2,000). AID 1053136; in the data active = inhibition above about 14%
Large screens that a line does not name were inactive (follow-up assays come after a bar, where shown).

CCN(CCn1cccn1)Cc1c(C(=O)N2CCCCCCC2)nc2ccc(Cl)cn12	LEDGF integ inh 27 | IN multimer up inactive | TR-FRET interf inactive | IN-LEDGF confirm inactive
CCOC(=O)C(=O)Cc1cccnn1	LEDGF integ inh 22, Casp6 inh 44, UHRF1 MBD2 ctr 25 | IN multimer up inactive | TR-FRET interf inactive | IN-LEDGF confirm 50
CCc1ccc(OC(=O)/C=C/c2ccco2)cc1	LEDGF integ inh 15 | IN multimer up inactive | TR-FRET interf inactive | IN-LEDGF confirm inactive
Cc1cc(Nc2nc3ccccc3nc2Cl)n(-c2ccc([N+](=O)[O-])cc2)n1	LEDGF integ inh 82 (no result: Casp6 inh) | IN multimer up inactive | TR-FRET interf inactive | IN-LEDGF confirm inactive
Cc1ccc(Cc2c(-c3ccccc3)nc3c(Cl)cc(C(F)(F)F)cn23)cc1	LEDGF integ inh 20 | IN multimer up inactive | TR-FRET interf inactive | IN-LEDGF confirm inactive
CSC1=N/C(=C\c2ccc(C)o2)C(=O)S1	LEDGF integ inh 14 (no result: Casp6 inh) | IN multimer up inactive | TR-FRET interf inactive | IN-LEDGF confirm inactive
Cc1cc(=O)n2ccccc2c1C#N	none (no result: Casp6 inh)
CCn1c(C)cc(/C=C2\NC(=O)N(Cc3ccccc3)C2=O)c1C	LEDGF integ inh 17 (no result: Casp6 inh) | IN multimer up inactive | TR-FRET interf inactive | IN-LEDGF confirm inactive
O=C(O)C(C(=O)/C=C/c1ccco1)=C1SCCS1	LEDGF integ inh 18 (no result: Casp6 inh) | IN multimer up inactive | TR-FRET interf inactive | IN-LEDGF confirm 33
COc1cccc(CC(=O)N2CCC(CCC(=O)Nc3cccc(OC)c3)CC2)c1	none
Cn1c(SCC(=O)NCc2ccc(F)cc2)nc2ccccc21	none (no result: Casp6 inh)
CCCc1cc(=O)oc2cc(OCC(=O)NCC3CCC(C(=O)O)CC3)ccc12 (configuration not stated)	LEDGF integ inh 33 | IN multimer up inactive | TR-FRET interf inactive | IN-LEDGF confirm inactive
COc1ccccc1CNC(=O)C[C@H]1CC[C@H]2[C@@H](COc3ccc(NC(=O)c4ccno4)cc3C(=O)N2C)O1	none (no result: MBD2 inh, LEDGF integ inh, UHRF1 MBD2 ctr)
COc1ccc(OC)c(C2C(C#N)=C(N)Oc3c2c(C)nn3-c2cccc(Cl)c2)c1 (configuration not stated)	LEDGF integ inh 17 (no result: Casp6 inh) | IN multimer up inactive | TR-FRET interf inactive | IN-LEDGF confirm inactive
N#CC1=C(N)Oc2cc(N)ccc2C1c1cccc(F)c1 (configuration not stated)	LEDGF integ inh 15 | IN multimer up inactive | TR-FRET interf inactive | IN-LEDGF confirm inactive
CC(=O)N(/N=C1\Sc2ccccc2C1=O)c1ccccc1C	LEDGF integ inh 34 (no result: Casp6 inh) | IN multimer up inactive | TR-FRET interf inactive | IN-LEDGF confirm 44
O=C(Nc1ccccc1N1CCOCC1)c1cccc(S(=O)(=O)Nc2ccccc2F)c1	none
Cc1nc(C/C(=N\N)c2ccc(O)cc2O)cs1	none
CN(C)C(=O)[C@H]1[C@H](CO)[C@H]2Cn3c(ccc(/C=C/c4ccccc4)c3=O)[C@H]2N1C(=O)c1cccnc1	none (no result: MBD2 inh, LEDGF integ inh, UHRF1 MBD2 ctr)
C[C@H](CO)N1C[C@H](C)[C@H](CN(C)C(=O)c2ccncc2)OCCCC[C@H](C)Oc2ccc(NS(=O)(=O)c3cn(C)cn3)cc2C1=O	none (no result: MBD2 inh, LEDGF integ inh, UHRF1 MBD2 ctr)
CC=Cc1ccc2n(c1=O)C[C@@H]1[C@@H](CO)[C@H](C(=O)NCC3CC3)N(CCC(F)(F)F)[C@H]21 (mixture of isomers)	none (no result: MBD2 inh, LEDGF integ inh, UHRF1 MBD2 ctr)
NC(=O)c1ccsc1NC(=O)c1ccc(S(=O)(=O)N2CCCCC2)cc1	LEDGF integ inh 22 | IN multimer up inactive | TR-FRET interf inactive | IN-LEDGF confirm inactive
COc1ccc(/C=N/Nc2nncn2N)cc1Br	LEDGF integ inh 70 | IN multimer up inactive | TR-FRET interf inactive | IN-LEDGF confirm inactive
COc1ccccc1NC(=O)N1CC[C@H]2[C@@H]1c1cc(C#Cc3ccc(F)cc3)ccc1N(C)[C@H]2CO	none (no result: MBD2 inh, LEDGF integ inh, UHRF1 MBD2 ctr)
O=C(COC(=O)C1CCN(S(=O)(=O)c2ccc3c(c2)OCCO3)CC1)NC1CCS(=O)(=O)C1 (configuration not stated)	LEDGF integ inh 81 | IN multimer up inactive | TR-FRET interf inactive | IN-LEDGF confirm inactive
COc1ccc(Cc2c(C(C)(C)C)nc3ccc(Br)cn23)c(C)c1	none
Cc1ccc(/C=[N+](\[O-])c2ccc(N(C)C)cc2)c2nsnc12	LEDGF integ inh 14 (no result: Casp6 inh) | IN multimer up 10 | TR-FRET interf inactive | IN-LEDGF confirm inactive
CN1C(=O)c2cc(NC(=O)C3CCOCC3)ccc2OC[C@H]2O[C@@H](CC(=O)NCC3CC3)CC[C@H]21	none (no result: MBD2 inh, LEDGF integ inh, UHRF1 MBD2 ctr)
CCCN(C)C[C@H]1Oc2cc(-c3cccc(C#N)c3)ccc2S(=O)(=O)N([C@@H](C)CO)C[C@H]1C	none (no result: MBD2 inh, LEDGF integ inh, UHRF1 MBD2 ctr)
O=C(O)c1ccc(NS(=O)(=O)c2ccc3c(c2)C(=O)c2ccccc2C3=O)cc1	none
C[C@@H]1CCCCO[C@H](CN(C)S(=O)(=O)c2cccs2)[C@@H](C)CN([C@@H](C)CO)C(=O)c2cc(NC(=O)Nc3ccc(F)cc3)ccc2O1	none (no result: MBD2 inh, LEDGF integ inh, UHRF1 MBD2 ctr)
Cc1ccccc1C(=O)c1c[nH]c(C(=O)NCCc2ccccn2)c1	LEDGF integ inh 22 | IN multimer up inactive | TR-FRET interf inactive | IN-LEDGF confirm inactive
COc1ccc(S(=O)(=O)Nc2cc(SCC(=O)O)c(O)c3ccccc23)cc1	LEDGF integ inh 21, Casp6 inh 93 | IN multimer up inactive | TR-FRET interf inactive | IN-LEDGF confirm 33
COc1ccc2nc(CCN(C)C(=O)C3CCC(=O)N(Cc4cccc(F)c4)C3)[nH]c2c1 (configuration not stated)	none
C/C=C/c1cnc2c(c1)C(=O)N([C@H](C)CO)C[C@@H](C)[C@@H](CN(C)C(=O)Cc1ccccn1)O2	none (no result: MBD2 inh, LEDGF integ inh, UHRF1 MBD2 ctr)
Cc1ncc([N+](=O)[O-])n1CC(=O)Nc1cc(Cl)ccc1Cl	LEDGF integ inh 52 | IN multimer up inactive | TR-FRET interf inactive | IN-LEDGF confirm inactive
O=C(NC1CCCCC1)N[C@H]1CC[C@@H](CCNS(=O)(=O)c2ccc(Cl)cc2)O[C@@H]1CO	none (no result: MBD2 inh, LEDGF integ inh, UHRF1 MBD2 ctr)
C[C@@H]1CN([C@@H](C)CO)C(=O)c2cc(C#CC3(O)CCCC3)cnc2O[C@@H]1CN(C)Cc1ccccn1	none (no result: MBD2 inh, LEDGF integ inh, UHRF1 MBD2 ctr)
COc1ccccc1-c1cn(CC[C@H]2CC[C@@H](NC(=O)C3CCC3)[C@H](CO)O2)nn1	none (no result: MBD2 inh, LEDGF integ inh, UHRF1 MBD2 ctr)
O=C(NCC1CCN(C(=O)C(=O)c2cccs2)CC1)c1ccc2c(c1)OCO2	none
Cc1cccc(C)c1NC(=O)CCCCCC1NC(=O)NC1C (configuration not stated)	LEDGF integ inh 20 | IN multimer up inactive | TR-FRET interf inactive | IN-LEDGF confirm inactive
CCN(CC)c1ccc(N=Cc2ccc([N+](=O)[O-])o2)cc1	LEDGF integ inh 41, UHRF1 MBD2 ctr 25 | IN multimer up inactive | TR-FRET interf inactive | IN-LEDGF confirm 18
CC(NS(=O)(=O)c1ccc(Cl)cc1)C(=O)NCc1ccco1 (configuration not stated)	LEDGF integ inh 18, UHRF1 MBD2 ctr 25 (no result: Casp6 inh) | IN multimer up inactive | TR-FRET interf inactive | IN-LEDGF confirm inactive
